Compound activity: PubChem BioAssay, Sanford-Burnham Center for Chemical Genomics
hiPSC survival: increases survival of single human iPS cells. hiPSC single-cell survival, ATPlite luminescence; 100% = ROCK inhibitor wells, 0% = DMSO. survival enhancement, % at 20 µM. 360,000 compounds, 0.044% hits; in the data active = survival enhancement above about 18%;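 note: cells exposed to compounds for 16 hours before the ATP read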
Cardio protect: protects H9c2 cardiomyocytes from peroxide injury; 360,000 compounds, 0.63% hits; H2O2 injury protection, ATPLite, 2 h; protection from H2O2 cell death, % at 20 µM;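 active = compounds giving at least 50% protection of heart cells from peroxide-induced death in the single-dose screen, raw or plate-pattern-corrected value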;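 note: 0% = DMSO wells with peroxide and 100% = DMSO wells without peroxide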
CRFR2-BP antag: antagonists of CRF-binding protein/CRF-R2 receptor complex | HEK293 CRF-R2/CRF-BP, CRF-induced calcium fluorescence | inhibition, % at 11.8 µM | 350,000 compounds, 0.59% hits;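 active = inhibition of the ligand-induced calcium signal above about 50% at the single tested concentration, limit read from the data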
SKN-1 block: blocks SKN-1 activity in C. elegans. AID 624304. C. elegans VP596 Pgst-4::GFP/RFP ratio, acrylamide-induced, 24 h. 360,000 compounds, 0.49% hits. inhibition, % at 21.8 µM;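 active = interference check ratio from 0.5 to 1.5 plus GFP to RFP signal ratio inhibition reaching or exceeding a fixed threshold, cut at about 30% in these data, passing the limit was not always enough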
TAG inh: reduces triacylglycerol accumulation in H9c2 cells | Nile Red lipid (TAG) fluorescence; cells loaded with 200 µM oleic acid | inhibition, % at 12.5 µM | 230,000 compounds, 0.66% hits | AID 651582;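 active = pattern-corrected inhibition of lipid staining of at least 50% with the nuclear-stain viability signal not falling by more than 50%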;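 note: 0% = DMSO wells and 100% = triacsin C control wells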
CRFBP-R2 agonist: agonists of human CRF-binding protein/CRF-R2 receptor complex; HEK293 CRF-R2/CRF-BP, calcium dye fluorescence (FLIPR); percent of saturating CRF peptide response; activation, % at 13.2 µM; 350,000 compounds, 0.46% hits; AID 588473;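 active = activation of at least 50%, plus an integration ratio under a set limit after plate pattern correction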;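 note: plate controls were neutral control wells without compound for no effect and CRF at EC100 for full effect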
TAG conf: confirmation of triacylglycerol accumulation inhibitors; shares compounds with TAG inh; H9c2 lipid accumulation, Nile Red fluorescence; cells loaded with 200 µM oleic acid; inhibition, % at 12.5 µM; 990 compounds, 71% hits;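 active = mean inhibition across replicates of 40% or more; inactive = mean inhibition below 40%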;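 note: plate controls were DMSO only wells for no effect and Triacsin C treated wells for full effect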
* marks the source's active call; other numbers are inactive results; nt = no result given. Hits are enriched below; roughly 2.5% of the tested compounds scored in any of these assays.

SMILES	hiPSC survival	Cardio protect	CRFR2-BP antag	SKN-1 block	TAG inh	CRFBP-R2 agonist	TAG conf
Cc1ccc(-c2nn(-c3ccccc3)cc2/C=N/NC(=O)c2ccncc2)o1	0	44	6	3	12	-1	nt
O=C(COC(=O)CCC1CCCC1)Nc1ccc(F)cc1Cl	0	-1	0	-2	7	-1	nt
Cc1cc(NC(=O)CSc2nc(-c3cccs3)nc3ccccc23)no1	-1	10	1	-6	78*	-1	73*
CCCCCCN(C(=O)CCCCCN1C(=O)NC(c2ccc([N+](=O)[O-])cc2)C(C(=O)OCc2ccccc2)=C1C)C(C(=O)NCCCC)C1CCCCC1 (stereo not drawn)	-2	-4	11	-3	66*	-2	56*
O=C(Nc1nc2nc(-c3ccccc3)cc(-c3ccccc3)n2n1)c1ccco1	0	37	1	-13	64*	2	31
COc1ccc(-n2cc(CN3CCCC3)c(-c3cccc(F)c3)n2)cc1	-1	-2	-6	8	80*	0	25
CN1Cc2c(N3CCOCC3)nc(SCc3ccccc3)c(C#N)c2CC1(C)C	4	3	-75	11	nt	64*	nt
CCCCNC(=O)c1cnc(Cc2c[nH]c3ccccc23)c(I)c1	-2	-5	nt	18	65*	nt	15
CCCCCC(=O)Nc1cccc(C2=NOC3(C2)C[C@H](C(N)=O)N(C(=O)CCCCC)C3)c1 (stereo partly drawn)	-1	-5	-7	5	9	-1	nt
CCNC(=O)CC1SC(=Nc2cccc3ccccc23)N(C)C1=O (stereo not drawn)	-1	6	-9	11	nt	0	nt
CC(Sc1nc(NCc2ccccc2)nc(N2CCOCC2)n1)C(=O)Nc1ccccc1 (stereo not drawn)	-2	-8	5	16	70*	4	47*
O=C(NCCOc1nc(N2CCOCC2)nc(N2CCOCC2)n1)Nc1ccccc1	-2	4	-5	-18	54*	0	30
CC(C)Cc1nc2sc3c(NCc4ccco4)ncnc3c2c2c1COC(C)(C)C2	0	-2	-1	33	54*	-1	47*
Fc1ccc(Oc2nc(-c3ccccn3)nc3ccccc23)cc1	0	-3	4	11	56*	0	42*
O=S1(=O)CCN(C2CCCC2)CC1	-2	9	47	25	-1	17	nt
NC(Cc1ccc(C(F)(F)F)cc1)c1csc(NC(=O)Nc2ccccc2)n1 (stereo not drawn)	-2	-21	nt	-8	28	nt	nt
Cc1nc2ccccc2cc1OCc1ccccc1	-1	-12	8	32	nt	0	nt
C=CCn1c(N)c(C(=O)Nc2ccccc2)c2nc3ccccc3nc21	5	-3	11	12	78*	-1	88*
Cc1ccc2nc(NC(=O)CN(C)S(=O)(=O)c3cccc4nsnc34)sc2c1	-3	-9	-16	-14	71*	4	65*
Cc1ccc(NC(=O)CN2C(=O)S/C(=C/c3ccc(O)c([N+](=O)[O-])c3)C2=O)cc1C	-1	-18	37	14	-1	-4	nt
CCOc1cc(C=NNC(=O)N(c2ccccc2)c2ccccc2)ccc1O	-1	-18	nt	1	nt	nt	nt
Cc1cc(C)nc(NC(=O)c2c(-c3ccccc3Cl)noc2C)c1	-2	6	12	9	nt	-1	nt
COc1ccc(OC)c(/C=C/C(=O)N2CCN(S(=O)(=O)c3ccc(C)cc3C)CC2)c1	4	-12	10	-15	-2	2	nt
CCN(CC(=O)Nc1ccc(C(=O)Nc2ccc(OC)cc2)cc1)Cc1nc2ccccc2c(=O)[nH]1	1	29	-3	-8	55*	0	50*
Oc1ccc(Nc2nc(NCC3CCCO3)c3ccccc3n2)cc1 (stereo not drawn)	-2	42	22	-18	50*	1	25
SMILES	hiPSC survival	Cardio protect	CRFR2-BP antag	SKN-1 block	TAG inh	CRFBP-R2 agonist	TAG conf
COc1cc(NC(=O)Nc2nc(C(N)CCc3ccccc3)cs2)cc(OC)c1OC (stereo not drawn)	-4	1	nt	7	83*	nt	89*
CCn1c(=O)c2sccc2n(Cc2ccc(C)cc2)c1=O	1	-2	-2	6	nt	-1	nt
COc1ccccc1[C@H]1C(c2cccc(C)c2)=NN(c2ccccc2)[C@@H]1CO	-2	-14	17	7	72*	1	15
O=C(Nc1cccc(-c2csc(Nc3cccc(C(F)(F)F)c3)n2)c1)c1cc([N+](=O)[O-])cc(C(F)(F)F)c1	-2	-12	-4	-3	58*	0	56*
COc1ccc(C(=O)Nc2ccc(-c3nnn(CC(=O)NCc4ccco4)n3)cc2)cc1	0	-2	12	4	53*	0	16
CCC1CCC2(CC1)NC(=O)N(CC(=O)NCc1ccccc1Cl)C2=O (stereo not drawn)	-2	-4	-15	-4	-1	1	nt
COc1cc2c(c(OC)c1OC)-c1ccc(SC)c(=O)cc1C(NC=O)CC2 (stereo not drawn)	-2	1	-1	-4	69*	-2	47*
CC(=O)Nc1ccc(C(=O)N2CCCCC2c2cc(C(=O)NCc3ccc(F)cc3)no2)cc1 (stereo not drawn)	-2	-5	nt	-14	13	nt	nt
COc1cccc(CN2CCNC(=O)C2CC(=O)NCCN2CCOCC2)c1OC (stereo not drawn)	0	-3	0	15	1	-1	nt
COc1cccc(C(=O)OCC(=O)NC23CC4CC(CC(C4)C2)C3)c1	2	-2	-10	5	-6	-3	nt
FC(F)Oc1ccc(-c2csc(NNC3=NCCCCC3)n2)cc1	-2	1	10	-4	119*	-2	125*
CC(=O)Nc1cc2cc(NS(=O)(=O)c3ccc(Cl)cc3)ccc2oc1=O	0	3	-10	-2	58*	0	10
COc1ccc(CN2CCNC(=O)C2CC(=O)NCCC2=CCCCC2)cc1OC (stereo not drawn)	0	8	8	-8	6	0	nt
Cc1cc(NC(=O)c2cc(-c3ccncc3)nc3c(C)cccc23)no1	2	12	7	9	64*	3	66*
CCN(CC)S(=O)(=O)c1cc(C(=O)Nc2cc(Cl)ccc2N2CCN(C)CC2)ccc1Cl	-2	26	-31	11	nt	0	nt
